Reference: PubChem BioAssay AID489028 (Sanford-Burnham Center for Chemical Genomics, 2010)
The whole screen tested about 10,000 compounds, of which about 5,600 (56%) were called active. The set was probably picked from earlier hits. A selection follows. A number with no mark means an inactive call. Rule as the data show it: active = inhibition above about 40%; inactive = the rest.

Target: Protein Mdm4 (Homo sapiens) + E3 ubiquitin-protein ligase Mdm2 (Homo sapiens) (UniProt O15151+Q00987)
Test: Mdm2-MdmX complex disruptors, retested hits, confirmation, luminescence, single concentration (AID 489028)
Details: Mdm2-MdmX binding, luminescent assay; at 8 µM; hits give high values

Chain of Protein Mdm4 (Homo sapiens) + E3 ubiquitin-protein ligase Mdm2 (Homo sapiens) (O15151 whole entry, looked up): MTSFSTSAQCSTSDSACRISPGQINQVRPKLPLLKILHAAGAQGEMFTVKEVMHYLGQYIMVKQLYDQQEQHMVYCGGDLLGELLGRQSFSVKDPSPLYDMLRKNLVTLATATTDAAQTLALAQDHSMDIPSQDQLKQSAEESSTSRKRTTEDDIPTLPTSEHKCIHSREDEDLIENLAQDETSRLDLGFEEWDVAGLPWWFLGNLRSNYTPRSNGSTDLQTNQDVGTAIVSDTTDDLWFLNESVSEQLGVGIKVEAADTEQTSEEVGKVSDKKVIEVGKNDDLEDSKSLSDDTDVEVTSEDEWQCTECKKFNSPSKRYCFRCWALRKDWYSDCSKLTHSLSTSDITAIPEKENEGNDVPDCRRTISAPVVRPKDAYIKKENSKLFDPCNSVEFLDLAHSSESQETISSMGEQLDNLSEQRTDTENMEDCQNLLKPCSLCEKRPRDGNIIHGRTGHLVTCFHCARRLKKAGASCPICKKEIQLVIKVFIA
Chain of Protein Mdm4 (Homo sapiens) + E3 ubiquitin-protein ligase Mdm2 (Homo sapiens) (Q00987 whole entry, looked up): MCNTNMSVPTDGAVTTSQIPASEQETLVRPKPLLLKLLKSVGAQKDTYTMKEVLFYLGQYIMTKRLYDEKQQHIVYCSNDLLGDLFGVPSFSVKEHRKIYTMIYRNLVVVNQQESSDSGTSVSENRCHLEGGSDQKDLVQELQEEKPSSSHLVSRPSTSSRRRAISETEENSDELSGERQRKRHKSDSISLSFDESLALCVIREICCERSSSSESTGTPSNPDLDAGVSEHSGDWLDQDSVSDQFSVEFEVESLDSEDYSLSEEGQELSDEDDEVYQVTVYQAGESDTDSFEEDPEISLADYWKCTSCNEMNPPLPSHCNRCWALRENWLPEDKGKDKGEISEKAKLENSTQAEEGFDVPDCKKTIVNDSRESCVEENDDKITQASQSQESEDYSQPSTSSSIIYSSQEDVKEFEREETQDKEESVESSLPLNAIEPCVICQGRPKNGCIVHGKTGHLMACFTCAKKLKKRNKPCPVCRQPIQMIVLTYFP

SMILES | inhibition
COc1cccc2sc(N(CCCN(C)C)C(=O)CCS(=O)(=O)c3ccccc3)nc12 | 48% (active)
CCOC(=O)c1c(-c2cccc(C)c2)csc1NC(=O)c1c(-c2ccccc2)noc1C | 92.6% (active)
CC12CCC(C(=O)N(NC(=O)c3ccccc3O)C1=O)C2(C)C (stereo unspecified) | 11.2%
CCOC(=O)/C(=C\c1ccc([N+](=O)[O-])cc1)C(=O)c1cc(C(C)=O)c(Nc2ccccc2)s1 | 99.6% (active)
COc1cccc(/C=N/NC(=O)c2[nH]nc3c2CCc2ccccc2-3)c1O | 83.7% (active)
Cc1c(Cl)c([N+](=O)[O-])nn1Cc1ccc(C(=O)N/N=C\c2cc(Cl)ccc2O)o1 | 75% (active)
COc1ccc(CN(C)C(=O)c2cc(-c3ccc(C)cc3C)nc3ccccc23)c(OC)c1OC | 60.2% (active)
C=CCC[C@@H](Cc1ccc(F)cc1)C(=O)OC[C@H](Cc1c[nH]c2ccccc12)NC(=O)[C@@H](CC=C)CC(=O)N(CCO)Cc1ccccc1 | 21.8%
O=C(CC(O)(C(F)(F)F)C(F)(F)F)Nc1ccc(Cl)c(Cl)c1 | 95.7% (active)
CCC(C)N1C(=O)S/C(=C/c2ccc(Sc3nc4ccccc4[nH]3)o2)C1=O (stereo unspecified) | 23.9%
COc1ccc(CNC(=O)C(c2ccc(O)cc2)N(Cc2ccco2)C(=O)c2snc(C(N)=O)c2N)cc1 (stereo unspecified) | 45% (active)
COc1cc([N+](=O)[O-])ccc1NC(=O)COC(=O)CCOc1ccc(C)cc1 | 21.9%
O=C(Nc1ccccc1Cl)/C(Cl)=C(\Cl)S(=O)c1ccccc1 (stereo unspecified) | 100% (active)
O=C(Nc1ccc2c(c1)OCCO2)C1CCCC1 | 69.3% (active)
O=C(Nc1cccc(C(F)(F)F)c1)c1ccc(N2CCNCC2)c([N+](=O)[O-])c1 | 8.6%
O=C1CN(c2nc(-c3ccccc3)c3cc(Br)ccc3n2)c2ccccc2N1 | 16.2%
COc1ccc(C(=O)/C=C/c2cccnc2)c(OC)c1 | -4.6%
COc1cccc(-c2sc3ccc(OC)cc3c2-c2ccc(OCCN3CCCCC3)cc2)c1 | 49.5% (active)
COC(=O)Cc1[nH]n(-c2nc3ccccc3s2)c(=O)c1C(C)=Nc1ccc(OC)cc1 | 89.3% (active)

SMILES | inhibition
CCCCCCCCCCOC(=O)Cn1c(COc2cccc(OC)c2)[n+](C)c2ccccc21 | 53% (active)
Cc1ccccc1OCCOc1ccc([N+](=O)[O-])cc1/C=N/n1cnnc1 | 58.2% (active)
O=C(CSc1nc2ccccc2c(=O)[nH]1)Nc1nc(-c2ccc(Br)cc2)cs1 | 47.8% (active)
CN1CCN(CCCNC(=O)c2ccc(/C=C3\Oc4ccccc4N(Cc4ccc(Cl)cc4)C3=O)cc2)CC1 | 55% (active)
Cc1cc(C(=O)COC(=O)CNC(=O)c2ccc(F)cc2)c(C)n1Cc1ccco1 | 72.7% (active)
COC(=O)c1cc(NC(=O)c2nn(C)c(=O)c3ccccc23)cc(C(=O)OC)c1 | 3.8%
Cc1ccc(-c2csc(NC3OC(=O)c4ccccc43)n2)cc1 (stereo unspecified) | 76% (active)
CCOC(=O)N1CCN(C(=O)c2ccc(S(=O)(=O)c3ccc(C)cc3)c(NC(C)=O)c2)CC1 | 8.65%
CC1CCCCC1NC(=O)/C(C#N)=C/C=C/c1ccccc1[N+](=O)[O-] (stereo unspecified) | 93% (active)
Cc1cccc([C@@H]2[C@@H]3C(=O)N(Cc4ccccc4)C(=O)[C@@H]3[C@]3(C)C(=O)N(c4ccc(Br)cc4)C(=O)N23)c1 | 24.9%
N#CCC(=O)N/N=C/c1cn(Cc2ccc3ccccc3c2)c2ccccc12 | 23.6%
COc1ccccc1N1CCN(c2ncnc3sc(C)c(-c4ccccc4)c23)CC1 | 25.6%
COc1ccc(/C=C2\SC(=S)N(CCC(=O)Nc3ccccn3)C2=O)cc1OC | 54.1% (active)
O=C(CCCN1C(=O)/C(=C/c2ccccc2)SC1=S)Nc1ccc(O)cc1 | 93.9% (active)
N=c1c2c(-c3ccccc3)c(-c3ccccc3)n(Cc3ccccc3)c2ncn1CCCO | 62.9% (active)
CCN1C(=O)c2cccc3c(S(=O)(=O)Nc4ccccc4O)ccc1c23 | 39%
N#Cc1c(N)nc2c3c(sc(=N)c2c1N)NC(=O)CC3c1ccccc1Cl (stereo unspecified) | 2.45%
O=S(=O)([N-]c1nc2ccccc2nc1-[n+]1ccc(Cc2ccccc2)cc1)c1ccc(Br)s1 | 60% (active)
CN(C)CCCN(C(=O)c1ccc(S(=O)(=O)N2CCCc3ccccc32)cc1)c1nc2ccc(F)cc2s1 | 29.9%

SMILES | inhibition
Cc1ccc(NC(=S)NC(NC(=O)Cc2cccc3ccccc23)C(Cl)(Cl)Cl)cc1 (stereo unspecified) | 11.2%
Cc1cc2oc3ccc(NCCC4CCCN4C)cc3c(=O)c2cc1C (stereo unspecified) | 1.8%
Cc1nnc(N/N=C/c2ccccn2)[nH]c1=O | 86.6% (active)
CCCCNC(=O)C(C)N(CCN(C)C)C(=O)CCCN1C(=O)NC(c2ccc(Cl)cc2)C(C(=O)OCc2ccccc2)=C1C (stereo unspecified) | 15.1%
CCCCCCC(=O)N(O)C1CC(=O)N(c2ccccc2)C1=O (stereo unspecified) | 27.3%
Cc1nc2ccccc2nc1N/N=C/c1ccc(O)cc1O | 61.6% (active)
COc1cc(NC(=O)c2cncc(-c3ccc(C#N)cc3)c2)cc(C(=O)Nc2cccc(C(F)(F)F)c2)c1 | 55.5% (active)
COc1cc(NC(=O)c2ccccc2NS(=O)(=O)c2ccc(Cl)s2)cc(OC)c1 | 76.4% (active)
CC(C)(C)OC(=O)N1CCC(NC(=O)c2[nH]cnc2C(=O)N[C@@H](Cc2ccccc2)C(=O)OCc2ccccc2)CC1 | -8%
O=C(NC(=O)c1ccccc1N1CCCCC1)Nc1ccc(Br)cc1 | 54.9% (active)
Cc1ccc2occ(/C=N/NC(=O)c3ccccc3C)c(=O)c2c1 | 65.8% (active)
NC(N)=N/N=C/c1ccc(OCc2ccc(Cl)cc2Cl)cc1 | 99.7% (active)
CCNS(=O)(=O)c1ccc(NC(=O)Nc2cccc(C(F)(F)F)c2)cc1 | 42.4% (active)
COc1ccc(N=Cc2c(O)[nH]c3ccccc23)cc1OC | 47% (active)
COc1ccc(C2=Nn3c(nnc3-c3ccccc3OC)SC2)cc1OC1CCCC1 | 73.4% (active)
COc1ccc(CNc2nc(NCc3ccc(OC)cc3)c3ncn(C4CCCC4)c3n2)cc1 | 45.4% (active)
COC(=O)C1=CN(C)C=C(C(=O)OC)C1c1ccc(Cl)cc1Cl | 3.05%
CCc1ccc(N(CC)c2ncnc3nc[nH]c23)cc1 | 52.4% (active)
